The values that follow come from PubChem BioAssay (Tox21).

Inconclusive results are not listed. A number with no mark means an inactive call. Calls follow the shape of the dose curve; as a rule, active = well fitted cell-killing curve with a large enough effect in the repeat runs; inconclusive = weak or mixed curves, or effect the other way; inactive = flat fitted curve, though single readings scatter.
% is scaled to controls: 0 for no effect and ±100 for the full control effect.

A short description of the assay: cAMP Responsive Elements (CRE) small molecule antagonists, cell-based qHTS assay: qHTS cell viability counter screen (AID 2060913). Also: nearly all actives have a fitted effect of over 40% in size. Particulars: CRE-bla HEK293T viability, CellTiter-Glo luminescence, 5 h; series mostly up to 92.4 µM; viability change, negative = cytotoxic: at the top concentration. Put shortly: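 CRE-bla HEK293T cells (2,000/well, 18 h) given compound plus NKH477 0.25 uM final for 3 h at 37C; viability counter-screen by CellTiter-Glo luminescence in same wells after 30 min.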
In the case of `O=C(CCCl)NCc1ccccc1`, the “viability change, negative = cytotoxic” value was -0.0546% [at 42.5 µM].

`Cc1ccc2oc(CN(Cc3ccccc3)C(=O)Nc3c(F)cc(F)cc3F)c(-c3ccc(Cl)cc3)c2c1`: the “viability change, negative = cytotoxic” value was -16.3%.

Take `O=c1[nH]c2ccc(S(=O)CCN3CCC(Cc4ccc(F)cc4)CC3)cc2o1` (stereo unspecified): the “viability change, negative = cytotoxic” value is -9.09%.

With `O=C(OC[C@H]1O[C@@H](OC(=O)c2cc(O)c(O)c(OC(=O)c3cc(O)c(O)c(O)c3)c2)[C@H](OC(=O)c2cc(O)c(O)c(OC(=O)c3cc(O)c(O)c(O)c3)c2)[C@@H](OC(=O)c2cc(O)c(O)c(OC(=O)c3cc(O)c(O)c(O)c3)c2)[C@@H]1OC(=O)c1cc(O)c(O)c(OC(=O)c2cc(O)c(O)c(O)c2)c1)c1cc(O)c(O)c(OC(=O)c2cc(O)c(O)c(O)c2)c1`, the viability change, negative = cytotoxic is -4.21% [at 18.9 µM].

For `CC(NN)c1ccccc1` (stereo unspecified), the viability change, negative = cytotoxic is -0.733% [at 18.9 µM].

As for `O=C1CCCCO1`, the “viability change, negative = cytotoxic” value was 7.71%.

In the case of `C/C(=C(\CCOP(=O)(O)O)SC(=O)c1ccccc1)N(C=O)Cc1cnc(C)nc1N`, the viability change, negative = cytotoxic was 1.04% [at 8.39 µM].

Consider `CCOc1ccccc1OCC1CNCCO1` (stereo unspecified), for which the “viability change, negative = cytotoxic” value was 0.659% [at 42.5 µM].

In the case of `C1CC(COCC2CO2)CCC1COCC1CO1` (stereo unspecified), the “viability change, negative = cytotoxic” value was 7.45%.

In the case of `O=C1CCCCC1C1CCCCC1` (stereo unspecified), the “viability change, negative = cytotoxic” value is 16.3%.

As to `O=C(O)c1ccncc1`, the “viability change, negative = cytotoxic” value is -5.68%.

As for `O=C(O)c1ccc2cc(C(=O)O)ccc2c1`, the “viability change, negative = cytotoxic” value is 7.45%.

For the compound `CCO[Si](CC(C)C)(OCC)OCC`, the “viability change, negative = cytotoxic” value is -2.7%.

On to `O=S(O)O`, for which the viability change, negative = cytotoxic was 17.7% [at 18.9 µM].

`CCCCc1nc(Cl)c(CO)n1Cc1ccc(-c2ccccc2-c2nn[nH]n2)cc1`: the “viability change, negative = cytotoxic” value is 10.4% [at 42.5 µM].

Regarding `CN(CC1(C)CCCO1)S(=O)(=O)c1ccc(Cl)c(S(N)(=O)=O)c1` (stereo unspecified), the “viability change, negative = cytotoxic” value is -1.01% [at 42.5 µM].
